Among the test systems are NCI-H23 lung; NCI-H226 lung; NCI-H322M lung; HOP-62 NSCLC; NCI-H460 lung; HOP-92 NSCLC; NCI-H522 lung; A549/ATCC NSCLC; 786-0 renal; COLO 205 colon.
Assay in all cases: NCI-60 one-dose screen, 48 h (100 = growth as untreated, 0 = no growth, -100 = all killed)
Conditions in all cases: 10 µM

SMILES strings stand for the structures. This is part of a sample that, as a whole, favours compounds with a hit. Of some 83,000 tested, about 20% had one in any assay.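 Cell lines were cultured in 96-well plates, exposed to a single compound concentration, and assessed for percent growth 48 hours later.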 A number with no mark means an inactive call. Active and inactive are the calls of the source. The calls were made as follows: active = growth percent below 10; inactive = the rest.

Turning to `Cc1cccc2c1O/C(=C\c1ncc([N+](=O)[O-])n1C)C2=O`, the growth was -13.7% (active) in the test with NCI-H23 lung; -25% (active) in the test on NCI-H226 lung; -17.9% (active) with NCI-H322M lung; -33.5% (active) with HOP-62 NSCLC; -29.1% (active) in the test on NCI-H460 lung; -32.6% (active) with HOP-92 NSCLC. The growth was -55.8% (active) with NCI-H522 lung, -25.7% (active) in the test with A549/ATCC NSCLC, -28.5% (active) with 786-0 renal and -52.3% (active) in the test with COLO 205 colon.

As for `CCCCn1c(=O)[nH]c2c(c1=O)C(c1ccc(Cl)cc1)c1c([nH]c(=O)n(CCCC)c1=O)N2`, the growth was 90% in the test on NCI-H23 lung; 96.3% in the test on NCI-H226 lung; 91.6% in the test on NCI-H322M lung; 90.4% in the test on HOP-62 NSCLC; 106% in the test with NCI-H460 lung; 90.4% with HOP-92 NSCLC. Also, the growth is 83.3% with NCI-H522 lung, 87.8% with A549/ATCC NSCLC, 93.4% in the test on 786-0 renal and 105% with COLO 205 colon.

For `CCOC(=O)c1ccc(NC(=O)Nc2nncs2)cc1`, the growth in the test on NCI-H23 lung was 21.9%; in the test with NCI-H226 lung, -21.3% (active); in the test with NCI-H322M lung it was 43.2%; in the test on HOP-62 NSCLC, 26.4%; with NCI-H460 lung it was 7.58% (active); in the test with HOP-92 NSCLC, 58.2%. Moreover, the growth is 7.15% (active) in the test on NCI-H522 lung, 19.4% in the test on A549/ATCC NSCLC, 35.4% in the test with 786-0 renal and -25.9% (active) with COLO 205 colon.

As for `O=C(O)c1ccc(CNc2ccc(C(=O)CCl)cc2)cc1`, the growth with NCI-H23 lung is 116%; in the test on NCI-H226 lung, 97.2%; with NCI-H322M lung, 102%; with HOP-62 NSCLC, 98.5%; in the test with NCI-H460 lung, 103%; in the test on HOP-92 NSCLC it was 77.4%. The growth with NCI-H522 lung was -41.9% (active); with A549/ATCC NSCLC, 94.9%; in the test with 786-0 renal, 109%; in the test on COLO 205 colon, 97.3%.

Take `COC(=O)[C@]12CC[C@@H](C)[C@H](C)[C@@H]1C1=CC[C@@H]3[C@@]4(C)CC(=O)[C@H](O)[C@@](C)(CO)[C@@H]4C(=O)C[C@@]3(C)[C@]1(C)CC2`: the growth is -14.2% (active) with NCI-H23 lung; -5.55% (active) in the test on NCI-H226 lung; 18.4% with NCI-H322M lung; -21.5% (active) in the test with HOP-62 NSCLC; -48.9% (active) in the test on NCI-H460 lung; -65.9% (active) with NCI-H522 lung. For the same compound, the values for the growth in the test on A549/ATCC NSCLC, with 786-0 renal and in the test with COLO 205 colon were -63.6% (active), 0.121% (active) and -64.6% (active), respectively.

As to `Cc1cccc2c(Nc3ccc(NS(C)(=O)=O)cc3)c3ccc([N+](=O)[O-])cc3nc12`, the growth in the test on NCI-H23 lung is -17.6% (active); with NCI-H226 lung, -20.8% (active); with NCI-H322M lung it was 36.4%; in the test on HOP-62 NSCLC it was 14%; with NCI-H460 lung, -34.6% (active); with A549/ATCC NSCLC, 1.51% (active). Besides, the results for the growth in the test with 786-0 renal and with COLO 205 colon were 5.57% (active) and 34.9%, respectively.

For `CCCCCCCCCCCC(=O)NCCCN(C)C`, the growth in the test with NCI-H23 lung is 90.4%; in the test on NCI-H226 lung, 109%; with NCI-H322M lung it was 97.1%; with HOP-62 NSCLC, 111%; in the test with NCI-H460 lung it was 99.6%; with NCI-H522 lung it was 87.4%. The growth in the test with A549/ATCC NSCLC was 91.4%; in the test on 786-0 renal, 90.9%; in the test on COLO 205 colon it was 94.4%.

For the compound `COc1ccc(-c2cc(=O)n(-c3nc4ccccc4[nH]3)[nH]2)cc1OC`, the growth with NCI-H23 lung is 80.4%; in the test on NCI-H226 lung it was 85.1%; in the test with NCI-H322M lung it was 66.6%; in the test with NCI-H460 lung, 41.4%; in the test with HOP-92 NSCLC, 17.4%; in the test on NCI-H522 lung, 49.2%. The growth in the test with A549/ATCC NSCLC was 59%; with 786-0 renal it was 83%.

In the case of `CCOC(=O)[C@@H]1[C@H](c2ccccc2)[C@H]([N+](=O)[O-])[C@H](c2cn(-c3ccccc3)nc2C)N1Cc1ccccc1`, the growth with NCI-H23 lung is 88.6%; with NCI-H226 lung it was 66.6%; in the test with NCI-H322M lung it was 104%; in the test with HOP-62 NSCLC it was 64.2%; in the test on NCI-H460 lung, 41.9%; with NCI-H522 lung, 80.6%. Moreover, the growth was 66.2% in the test on A549/ATCC NSCLC, 74.5% with 786-0 renal and 64.7% with COLO 205 colon.

Regarding `O=c1oc2cc(OS(=O)(=O)C3CC3)ccc2c2c1CCCCCC2`, the growth is 70.4% with NCI-H23 lung; 67.2% in the test with NCI-H226 lung; 104% in the test with NCI-H322M lung; 83.2% with HOP-62 NSCLC; 86.2% in the test on NCI-H460 lung; 79.2% with NCI-H522 lung. For the same compound, the growth is 69.6% in the test on A549/ATCC NSCLC, 93% in the test with 786-0 renal and 40.9% in the test with COLO 205 colon.

As for `COc1ccc(C2C=C(c3ccc(OC)c(OC)c3)N=C3SC=CN32)c(Br)c1` (stereo not given), the growth with NCI-H23 lung was 89.3%; with NCI-H226 lung, 70.7%; in the test on NCI-H322M lung, 87.5%; in the test on NCI-H460 lung, 87.5%; with HOP-92 NSCLC, 77.5%; in the test with NCI-H522 lung it was 60.8%. Moreover, the growth in the test with A549/ATCC NSCLC was 82.3%; in the test on 786-0 renal it was 92.3%.

For `FC(F)(F)c1ccc(-c2cnc(Cl)nc2NCc2cc(C(F)(F)F)cc(C(F)(F)F)c2)cc1`, the growth is 1.54% (active) with NCI-H23 lung; 7.69% (active) with NCI-H226 lung; 37.8% in the test with NCI-H322M lung; 33.4% in the test on HOP-62 NSCLC; 3.48% (active) in the test with NCI-H460 lung; -4.24% (active) in the test on NCI-H522 lung. Besides, the growth was 15.8% in the test with A549/ATCC NSCLC, 11.5% in the test on 786-0 renal and -51.1% (active) in the test on COLO 205 colon.

Consider `COc1cccc2c1O/C(=C\c1ncc([N+](=O)[O-])n1C)C2=O`, for which the growth in the test with NCI-H23 lung is -20.4% (active); in the test on NCI-H226 lung it was -16.4% (active); with NCI-H322M lung, 23.9%; in the test on HOP-62 NSCLC, -28.5% (active); in the test with NCI-H460 lung, -34.1% (active); with A549/ATCC NSCLC, -23.8% (active). In addition, the growth is -28.7% (active) in the test with 786-0 renal and -57.8% (active) with COLO 205 colon.

Regarding `C#CCNCCN1C(=O)c2ccc3c4c(ccc(c24)C1=O)C(=O)N(CCNCC#C)C3=O`, the growth in the test on NCI-H23 lung was 23.8%; in the test on NCI-H226 lung, 20.9%; with NCI-H322M lung, 28.7%; in the test with HOP-62 NSCLC it was 48.4%; in the test with NCI-H460 lung, 12.8%; in the test on NCI-H522 lung it was 26.3%. The growth with A549/ATCC NSCLC was 29.2%; in the test with 786-0 renal, 43.1%; with COLO 205 colon it was -77.3% (active).

As for `CC(=O)c1ccc(NCn2nc(-c3ccc(Cl)cc3)oc2=S)cc1`, the growth in the test on NCI-H23 lung was 104%; with NCI-H226 lung, 106%; in the test on NCI-H322M lung it was 110%; in the test with HOP-62 NSCLC, 69.9%; in the test with NCI-H460 lung, 106%; in the test with NCI-H522 lung, 92%. Further, the growth in the test on A549/ATCC NSCLC is 79.2%; in the test with 786-0 renal, 105%; in the test on COLO 205 colon, 107%.

The values above are taken from PubChem BioAssay (NCI).
